The record followed here is PubChem BioAssay AID686978 (National Center for Advancing Translational Sciences (NCATS), 2013).

Several values for one entry are separate records, joined by “and”; a condition that tells them apart may be missing. Equal values may be shown once. Hit rate of the full screen: of about 420,000 compounds, about 64,000 (15%) were called active. Not shown: some 27% with an inconclusive outcome. These entries were drawn from the full list. A number with no mark means an inactive call. Calls follow the shape of the dose curve; as a rule, active = well fitted inhibition curve with a large enough effect; inconclusive = small, poorly fitted or top-dose-only effect; inactive = flat fitted curve, though single readings scatter.
% is scaled to controls: 0 for no effect and ±100 for the full control effect; potency is read from the fitted curve at half-maximal effect.

The nature of this assay: qHTS for Inhibitors of human tyrosyl-DNA phosphodiesterase 1 (TDP1): qHTS in cells in absence of CPT. Also: nearly all actives have a fitted effect of over 55% in size. As to conditions: DT40 Tdp1-/- hTDP1 cells, no CPT, ATP luminescence, 48 h; activity change, negative = growth inhibition: at 46.2 µM (top of the series). Put shortly:
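Compound effects on proliferation are scored in DT40 Tdp1-/-;hTDP1 cells in the absence of CPT. ATP levels (CellTiter-Glo luminescence) are recorded after a ≥48 hr, 37 °C incubation.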
A general note: qHTS replaces the single test concentration by a dilution series.
With `O=C(NC1=NCCS1)[C@H](Cc1ccccc1)N1C(=O)c2ccccc2C1=O`, the “activity change, negative = growth inhibition” value is -17.9%.
`COc1cc2ccccc2cc1C(=O)Nc1cccc(-c2nc3ccccc3o2)c1`: the Potency is 20.6 µM (active).
For `O=C(Nc1ccc(OCC(=O)N2CCOCC2)cc1)c1cc(F)c(F)cc1Cl`, the “activity change, negative = growth inhibition” value was -18.8%.
On the same count and under the same terms, the result for `O=C(NCCCc1ccccc1)C(=O)c1c[nH]c2ccccc12` reads -16.1%.
As for `CCc1ccc(C2C(C#N)=C(N)Oc3n[nH]c(CC(=O)OC)c32)cc1` (stereo unspecified), the “activity change, negative = growth inhibition” value is -4.43%.
Regarding `COCCNC(=O)c1ccc2nc(Cc3ccc(OC)c(OC)c3)oc2c1`, the “activity change, negative = growth inhibition” value was 0.0783%.
On to `CCCc1[nH]nc2c1C(C1CC=CCC1)C(C#N)=C(N)O2` (stereo unspecified), for which the Potency is 13 µM (active).
Regarding `CCOc1cccc(CC(=O)N2CCc3c([nH]c4ccccc34)C2c2ccc(F)cc2)c1OCC` (stereo unspecified), the Potency was 25.9 µM (active).
`C/C=C(\C)C(=O)O[C@H]1CC(C)=C2C(=O)C=C(C)C2[C@@H]2OC(=O)[C@@](C)(OC(=O)C=C(C)C)C21` (stereo partly specified): the activity change, negative = growth inhibition is 5.36% [at 9.04 µM].
As to `Cc1cc2c(cc1S(=O)(=O)CCC(=O)NCc1ccccc1)OCC(=O)N2`, the “activity change, negative = growth inhibition” value is -12.9%.
As to `O=C1CSC(c2cccc(F)c2)N1c1ccccc1F` (stereo unspecified), the “activity change, negative = growth inhibition” value is -21%.
In the case of `COC(=O)C1=C(C)N(Cc2ccccc2)C(=NCCCOC(C)C)N[C@H]1c1ccccc1`, the Potency is 10.3 µM (active).
Take `CCc1ccccc1N1C(=O)C2C3CC(=O)C(c4ccccc43)C2C1=O` (stereo unspecified): the “activity change, negative = growth inhibition” value is 18.8%.
`CN(C)/N=C/c1cn(-c2ccccc2)nc1-c1cccnc1`: the “activity change, negative = growth inhibition” value was -26.2%.
As to `Fc1ccc2[nH]c3c(N4CCSCC4)ncnc3c2c1`, the Potency is 9.2 µM (active).
As for `Cc1cc(C)cc(NC(=O)CCN2C(=O)c3ccccc3C2=O)c1`, the “activity change, negative = growth inhibition” value is -11.8%.
Take `Cc1oc2ccc(O)c(CN3CCCCC3)c2c1C(=O)Nc1cccc(C(F)(F)F)c1`: the Potency was 23.1 µM (active).
Take `CSc1cc(C)n(-c2ccccc2C)c(=S)c1C(C)=O`: the “activity change, negative = growth inhibition” value is -2.36%.
Same read-out and setting: the result for `OCCC1CN(Cc2ccc(Oc3ncccn3)cc2)CCN1CCc1ccccc1` (stereo unspecified) reads -23.7%; that for `Cc1ccc(OCC(=O)NC(C)c2ccccc2)c([N+](=O)[O-])n1` (stereo unspecified), -5.01%.
For the compound `CC(=O)c1c(C)[nH]c(C(=O)OCC(=O)Nc2sc3c(c2C#N)CCCC3)c1C`, the Potency was 16.4 µM (active).
Take `O=C1c2ccccc2C(O)N1Cc1ccccc1` (stereo unspecified): the “activity change, negative = growth inhibition” value is 11.4%.
For `COCC(=O)N1CCCC(C(=O)c2ccc(C(F)(F)F)cc2)C1` (stereo unspecified), the “activity change, negative = growth inhibition” value was 4.79%.
As for `CC(=O)NN1C(=O)c2ccccc2NC1c1ccccc1` (stereo unspecified), the “activity change, negative = growth inhibition” value is 2.25%.
As to `CSc1ncnc2c1ncn2CCCNCc1cccs1`, the “activity change, negative = growth inhibition” value is -4.56%.
On to `O=C(NCCc1nnc2ccc(SCC(=O)N3CCOCC3)nn12)c1ccccc1`, for which the “activity change, negative = growth inhibition” value was 18.7%.
For `O=C(CN1CCN(Cc2ccc(F)cc2Cl)C1=O)NCc1cccs1`, the “activity change, negative = growth inhibition” value was -14.6%.
On to `CCCCC/C=C/C1=CC(=O)C[C@H](c2ccc(Cl)cc2)C1`, for which the “activity change, negative = growth inhibition” value was -26.2%.
Regarding `COc1ccc(NC(=O)Cn2c(-c3ccc(OC)cc3)cn(-c3ccc(C)cc3)c2=O)cc1`, the “activity change, negative = growth inhibition” value was -22.8%.
Consider `Cc1cc(NC(=O)CN2C(=O)NC(CC(C)C)C2=O)no1` (stereo unspecified), for which the “activity change, negative = growth inhibition” value was 17.8%.
For `CCc1noc(C)c1C(=O)NNC(=O)c1ccc(F)cc1`, the “activity change, negative = growth inhibition” value is 1.49%.
As to `NS(=O)(=O)c1ccc(CNC(=O)c2cccc(S(=O)(=O)N3CCc4ccccc43)c2)cc1`, the Potency was 9.2 µM (active).
On to `Cc1nc2ccc(S(=O)(=O)NC(C(=O)NCc3ccccc3Cl)C(C)C)cc2s1` (stereo unspecified), for which the “activity change, negative = growth inhibition” value was -0.153%.
In the case of `Cc1cn(C)c(=O)n(C)c1=O`, the “activity change, negative = growth inhibition” value was 12.7%.
Regarding `Cc1cccc(-c2noc(-c3ccc(F)cc3)n2)c1`, the “activity change, negative = growth inhibition” value is 1.15%.
Take `O=C1CSC(=O)N1CCOCCN1C(=O)CSC1=O`: the Potency result was “inactive”.
As to `CNC(=O)CSc1nnnn1-c1ccc(C)cc1C`, the “activity change, negative = growth inhibition” value is -5.97%.
On to `Cn1ccc(=Nc2ccc(NC(=O)c3ccc(N=c4ccn(C)c5ccc([N+](=O)[O-])cc45)cc3)cc2)cc1`, for which the Potency is 3.66 µM (active).
As for `Cc1ccc(Cl)cc1-c1ccc(/C=N/n2cnnc2)o1`, the “activity change, negative = growth inhibition” value is -2.4%.
As to `CCN(C(=O)CSc1nc(N)cc(=O)[nH]1)C1CCS(=O)(=O)C1` (stereo unspecified), the “activity change, negative = growth inhibition” value was 23%.
For the compound `Cc1ccc(-n2nc3c(c2NC(=O)CCC2CCCCC2)CS(=O)C3)cc1` (stereo unspecified), the “activity change, negative = growth inhibition” value is -21.2%.
For the compound `Cc1cc(C(=O)CC#N)c(C)n1-c1c(C)n(C)n(-c2ccccc2)c1=O`, the “activity change, negative = growth inhibition” value was 8%.
Take `O=C(Nc1ccccc1C(=O)O)c1ccc(N2C(=O)C3CC=CCC3C2=O)cc1` (stereo unspecified): the “activity change, negative = growth inhibition” value is 7.37%.
`O=C1CC[C@H](O)CCN1[C@H](CSc1ccc(Br)cc1)Cc1ccccc1`: the Potency was 15.8 µM (active) and 16.4 µM (active).
On to `CCOC(=O)c1cc2cc(C)ccc2[nH]1`, for which the “activity change, negative = growth inhibition” value was -17.6%.
On to `COc1cccc(C(=O)NC(=O)Nc2nc(C)cc(C(F)(F)F)n2)c1`, for which the “activity change, negative = growth inhibition” value was 2.08%.
`CCC(CC)c1nnc(NC(=O)/C=C/c2ccco2)s1`: the “activity change, negative = growth inhibition” value is -3.52%.
Regarding `COc1ccc(S(=O)(=O)N2CCN(C(=O)N(C)C)C2C)cc1` (stereo unspecified), the “activity change, negative = growth inhibition” value is -7.79%.
Take `Cc1cc(C)cc(NC(=O)N(C)Cc2ccccc2)c1`: the “activity change, negative = growth inhibition” value was -6.83%.
Turning to `C[C@H](NC(=O)C1CC(=O)N(c2ccc3c(c2)OCO3)C1)C(=O)NCc1ccco1` (stereo partly specified), the “activity change, negative = growth inhibition” value is 5.08%.
For the compound `O=C(CS(=O)(=O)c1ccccc1)Nc1ccc(S(=O)(=O)Nc2ccccn2)cc1`, the “activity change, negative = growth inhibition” value was -3.21%.
